Sampled rows, rich in hits. Any-hit rate of the full collection: about 3.8%.
Gli-Sufu antag: antagonists of Gli-Sufu signaling. Sufu-KO-LIGHT fibroblasts, Gli luciferase reporter luminescence. inhibition, % at 5 µM. actives 0.74% (n = 340,000);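 active means inhibition above about 55%, limit read from the data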;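 further: 0% = DMSO-treated cells and 100% = wells with medium but no cells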
Jurkat NFkB inh: lowers PMA/ionomycin-induced NF-kB signal in Jurkat cells. PMA/ionomycin-induced NF-kB luciferase reporter, luminescence. inhibition, % at 4 µM. actives 0.53% (n = 330,000); in the data active means inhibition above about 50%
697 NFkB inh: inhibitors of the PMA/ionomycin-induced NF-kB reporter in 697 B cells; 697 B-cell NF-kB luciferase reporter, 16 h; inhibition, % at 4 µM; actives 0.33% (n = 330,000); AID 435022; in the data active means inhibition above about 35%
Shn3 3UTR inh: reduces Shn3 3'UTR luciferase signal in osteoblasts; actives 0.52% (n = 360,000); Clone20 osteoblast Shn3 3'UTR firefly luciferase, 24 h; inhibition, % at 12.5 µM;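 active means mean inhibition of at least 75% with every replicate also reaching 75%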;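 further: 0% = median of neutral control wells and 100% = pilot-screen positive control compound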
Mdm2 MdmX PPI: disrupts the human Mdm2-MdmX interaction. actives 3% (n = 330,000). inhibition, % at 8 µM. SaOS-2 split-luciferase Mdm2/MdmX complementation, luminescence. O15151+Q00987;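 active means inhibition of at least 50% at 8 µM in the primary screen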
Jurkat NFkB conf: inhibitors of the PMA/ionomycin-induced NF-kB reporter in Jurkat cells, retest; shares compounds with Jurkat NFkB inh; Jurkat NF-kB luciferase, 16 h; inhibition, % at 4 µM; actives 27% (n = 2,700); AID 435020;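 active means inhibition reaching about 45% at 4 µM in either replicate, limit read from the data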;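 further: plate controls were PMA/ionomycin stimulated DMSO wells for no effect and unstimulated DMSO wells for full effect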
697 NFkB conf: lowers PMA/ionomycin-induced NF-kB signal in 697 B cells. shares compounds with 697 NFkB inh. 697 B-cell NF-kB luciferase, 16 h. inhibition, % at 4 µM. actives 35% (n = 2,000). AID 449746; in the data active means inhibition mostly above about 28%, no sharp cut-off; inactive means mostly below about 22%
Mdm2-MdmX conf: human Mdm2/MdmX binding inhibition, confirmed. shares compounds with Mdm2 MdmX PPI. luminescent assay. inhibition, % at 8 µM. actives 55% (n = 10,000). AID 489028; in the data active means inhibition above about 40%
Full FLuc ctr: inhibits full-length luciferase, flagging false Mdm2/MdmX hits; actives 77% (n = 6,200); SaOS-2 full-length luciferase counterscreen, luminescence; shares compounds with Mdm2 MdmX PPI; inhibition, % at 8 µM; AID 504607;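 active means mean inhibition at 8 µM reaching about 37%, which flags the compound as non-specific, limit read from the data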;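 further: p53-null SaOS-2 cells with luciferase driven by a doxycycline-inducible promoter; compound on cells about two nights before reading with doxycycline added after day one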
Numbers without * were called inactive.

For COC(=O)[C@@H]1Cc2c([nH]c3ccccc23)C(C)(C)N1C(=O)CCl the results were Gli-Sufu antag 21, Jurkat NFkB inh 55*, 697 NFkB inh 88*, Shn3 3UTR inh -24, Mdm2 MdmX PPI 100*, Jurkat NFkB conf 16, 697 NFkB conf 69*, Mdm2-MdmX conf 98* and Full FLuc ctr 17.
Cc1cc(C)cc(C(=O)N2CC(=O)Nc3ccccc32)c1 was read as Jurkat NFkB inh 60*, 697 NFkB inh 9, Shn3 3UTR inh 19, Mdm2 MdmX PPI 58*, Jurkat NFkB conf 56*, Mdm2-MdmX conf 60* and Full FLuc ctr 77*.
C[C@@H]1CN([C@H](C)CO)C(=O)CCCn2nncc2CO[C@H]1CN(C)Cc1ccc(C(F)(F)F)cc1 was read as Shn3 3UTR inh -5.
`CC[n+]1c(C=C2C=C(C)OC(C)=C2)sc2ccccc21` gave Gli-Sufu antag 85*, Jurkat NFkB inh 87*, 697 NFkB inh 53*, Shn3 3UTR inh 77, Mdm2 MdmX PPI 75*, Jurkat NFkB conf 75*, 697 NFkB conf 69*, Mdm2-MdmX conf 70* and Full FLuc ctr 56*.
Screening O=C(COC(=O)CN1C(=O)C2CCCCC2C1=O)Nc1cc(F)ccc1F (centres undefined) returned Gli-Sufu antag -21, Jurkat NFkB inh 14, 697 NFkB inh -4, Shn3 3UTR inh 7 and Mdm2 MdmX PPI 14.
CC(=O)c1cnc(Nc2cccc(C)c2)s1 was read as Gli-Sufu antag -43, Jurkat NFkB inh -67, 697 NFkB inh -55, Shn3 3UTR inh -91 and Mdm2 MdmX PPI -42.
Screening O=c1cc(N2CCc3ccccc32)[nH]c(=O)n1-c1ccccc1Cl returned Gli-Sufu antag -2, Jurkat NFkB inh 15, 697 NFkB inh 17, Shn3 3UTR inh -12 and Mdm2 MdmX PPI -14.
`CSc1ccccc1-c1nnc(-c2ccc(C)cc2)o1` gave Gli-Sufu antag -75, Jurkat NFkB inh -102, 697 NFkB inh -102, Shn3 3UTR inh -89 and Mdm2 MdmX PPI -112.
`O=C(CCl)N=c1sccn1Cc1ccccc1Cl` gave Gli-Sufu antag 3, Jurkat NFkB inh 91*, 697 NFkB inh 104*, Shn3 3UTR inh -12, Mdm2 MdmX PPI 99*, Jurkat NFkB conf 71*, 697 NFkB conf 94*, Mdm2-MdmX conf 99* and Full FLuc ctr 51*.
Screening COc1ccc(NC(=O)CC2C(=O)Nc3ccccc3N2CC(=O)N2CCCC2)cc1 (centres undefined) returned Gli-Sufu antag 6, Jurkat NFkB inh 7, 697 NFkB inh 8, Shn3 3UTR inh 1 and Mdm2 MdmX PPI 4.
Cc1ccc(C(=O)NN(C)c2nc3ccccc3nc2C(F)(F)F)cc1 was read as Gli-Sufu antag 14, Jurkat NFkB inh 56*, 697 NFkB inh -43, Shn3 3UTR inh 18, Mdm2 MdmX PPI 70*, Jurkat NFkB conf 33, Mdm2-MdmX conf 54* and Full FLuc ctr 61*.
`COc1ccc(/C=N/NC(=O)c2ccc(N3CCCC3=O)cc2)cc1` gave Gli-Sufu antag -7, Jurkat NFkB inh 13, 697 NFkB inh -15, Shn3 3UTR inh 2 and Mdm2 MdmX PPI 18.
`C/C(=N\NC(=O)c1cccc(Br)c1)c1ccccn1` gave Gli-Sufu antag 89*, Jurkat NFkB inh 92*, 697 NFkB inh -95, Shn3 3UTR inh inconclusive, Mdm2 MdmX PPI 100*, Jurkat NFkB conf 1, Mdm2-MdmX conf 63* and Full FLuc ctr 50*.
Screening CSc1ccccc1C(=O)Nc1ncc(C)s1 returned Gli-Sufu antag 15, Jurkat NFkB inh -4, 697 NFkB inh 18, Shn3 3UTR inh -2 and Mdm2 MdmX PPI 0.

High-throughput results from PubChem BioAssay.
